High-throughput results as filed in PubChem.
Pf growth 48h = Primary qHTS for delayed death inhibitors of the malarial parasite plastid, 48 hour incubation; P. falciparum luciferase growth in erythrocytes, 48 h; Potency, µM (doses to about 28.7 µM), without a hit: at the top dose activity change, negative = inhibition, hits mostly inhibitors; 310,000 tested, 5.9% active; AID 504832, 2011; also: potency is read from the fitted curve at half-maximal effect; % is scaled to controls: 0 for no effect and ±100 for the full control effect
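Parasite viability was followed by luminescence of a genomically integrated firefly luciferase. Cultures held 0.1% parasitemia at 2% hematocrit (final), incubated under 5% CO2 at 37 C.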
Shiga inhibitor = A qHTS for Small Molecule Inhibitors of Shiga Toxin. Vero cells, Shiga toxin protein synthesis inhibition reporter. inhibition, % at 38.7 µM. 290,000 tested, 9.2% active; in the data active = inhibition mostly above about 28%, no sharp cut-off; inactive = mostly below about 43%; also: 0% is about no effect
Sm TGR block = qHTS Assay for the Inhibitors of Schistosoma Mansoni Peroxiredoxins; purified TGR, DTNB reduction, TNB absorbance 405 nm; Potency, µM (highest dose often 114 µM), without a hit: at the top dose activity change, negative = inhibition, actives largely listed as inhibitors; 360,000 tested, 3% active; AID 485364, 2010; also: potency is read from the fitted curve at half-maximal effect; % is scaled to controls: 0 for no effect and ±100 for the full control effect; nearly all actives have a fitted effect of over 60% in size
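TGR 20 nM + NADPH 100 uM (dispensed conc.), cpd preinc 15 min RT; start with NADPH (500 uM addition) then DTNB (15 mM addition). Kinetic TNB absorbance, 405 nm filter. Four-parameter Hill fit across titration.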
Pf growth 96h = Primary qHTS for delayed death inhibitors of the malarial parasite plastid, 96 hour incubation | 320,000 tested, 6.9% active | Potency, µM (top dose mostly 28.7 µM), inactives show at the highest dose activity change, negative = inhibition, usual class: inhibitors | P. falciparum luciferase reporter growth, 96 h; also: potency is read from the fitted curve at half-maximal effect; % is scaled to controls: 0 for no effect and ±100 for the full control effect
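Luminescence readout: decreased luciferase signal marks inhibited growth of reporter-expressing P. falciparum in infected red cells (2% hematocrit, 0.05% parasitemia final), exposed to compound two generations (96 h, 37 C, 5% CO2).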
Cycloheximide cs = Cycloheximide Counterscreen for Small Molecule Inhibitors of Shiga Toxin; max response, %; AID 2314, 2010; cell reporter, cycloheximide protein synthesis inhibition counterscreen; 300,000 tested, 12% active; in the data active = max response mostly above about 13%, no sharp cut-off; inactive = mostly below about 14%; also: read at 38.3 µM for the half of the compounds with a filed dose; 0% is about no effect
NS1 function inh = qHTS Assay for Inhibitors of Influenza NS1 Protein Function; Potency, µM (top dose mostly 46.1 µM), inactives show at the top dose activity, positive = more growth; 270,000 tested, 0.4% active; calls by dose curve; also: potency is read from the fitted curve at half-maximal effect; actives are rising curves; nearly all actives have a fitted effect of over 50% in size
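Growth recovery, yeast-based: influenza A NS1 expressed in S. cerevisiae causes slow growth, and suppressors are detected by OD600. The parent strain without NS1 is used as positive control.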
Active calls of the source: *; ? = inconclusive; · = not tested or not shown; [ ] = another dose, or the depositor's remark. Hits are enriched below; roughly 21% of the tested compounds scored in any of these assays. Unless noted, calls follow the shape of the dose curve; as a rule, active = well fitted curve in the direction sought with a large enough effect; inconclusive = small, poorly fitted or top-dose-only effect, or another doubt; inactive = no such curve, though single readings can be large; an effect the other way counts as inactive or inconclusive.

SMILES	Pf growth 48h	Shiga inhibitor	Sm TGR block	Pf growth 96h	Cycloheximide cs	NS1 function inh
CCc1ccccc1NC(=O)N1CCCc2ccccc21	30%	59*	-22%	61%	43*	4%
CCSC1=NC2(CCN(C(=O)NC3CCCCC3)CC2)N=C1c1ccc(C)c(C)c1	·	·	8%	·	·	·
O=C(COc1cccc(Br)c1)N/N=C1\CCCc2ccccc21	40%	13	-3%	28%	-4	·
Cc1ccc(CNC(=O)CSc2ccc(-c3ccco3)nn2)cc1	14%	22	?	12%	-3	-9%
Cn1cccc1/C=C(\C#N)C(N)=S	8%	2	7%	?	-1	4%
O=C(NCCc1ccccc1)C(=O)c1c(-c2ccccc2)[nH]c2ccccc12	-29%	-17	-14%	5.2µM*	-3	-6%
CC(C)Oc1ccc(C2C(C(=O)c3ccco3)=C(O)C(=O)N2Cc2cccnc2)cc1 (stereo unspecified)	38%	45*	-13%	·	35*	11%
O=C(Cc1ccc(NC(=O)N2CCCCc3ccccc32)cc1)NCc1ccccc1Br	·	·	0%	·	·	·
Cc1c(C(=O)Oc2cc(N)n(S(C)(=O)=O)n2)cccc1[N+](=O)[O-]	2%	-7	8.9µM*	?	-3	·
Cc1ccc2c(c1)C(c1ccccc1)N(C(=O)c1ccc(OC(C)C)cc1)CC(=O)N2 (stereo unspecified)	·	·	1%	·	·	·
Cc1nc(C/C(=N\N)c2ccc(O)cc2O)cs1	?	64	3%	-12%	25*	4%
CCC(C)NC(=O)CCC(=O)OC1O[C@H]2OC3(C)CC[C@H]4[C@H](C)CCC(C1C)C24OO3 (stereo partly specified)	-72%	4	11%	-41%	7	-67%
O=C(CSc1ccc2ccccc2n1)Nc1ccc(N2CCOCC2)cc1	334%	49*	-20%	-1%	31*	·
CCn1c(=O)cc(SCC(=O)Nc2cccc(C)n2)c2ccccc21	-16%	-9	6%	8%	6	·
CN(C)C=NC(=O)c1cc(C(=O)c2ccccc2Cl)c[nH]1	18%	13	7%	?	0	3%
COc1ccc(NC(=O)CSc2nnc(CC(=O)Nc3ccc(F)cc3)n2C)cc1	23%	3	48%	2%	-3	1%
COc1ccc(NS(=O)(=O)c2cccc(C(=O)N3CCCC(C)C3)c2)cc1 (stereo unspecified)	5%	·	-11%	3%	·	·
O=C(CNc1cccc(Cl)c1)c1ccc(Br)cc1	9%	8	3%	0%	12	-34%
COc1ccc(C2=NN3C(C2)c2ccccc2OC3c2cccs2)cc1 (stereo unspecified)	70%	63*	?	?	59*	-8%
Cc1ccc(-c2nc(SCC(=O)N3CCc4ccccc43)c3c(=O)n(C)c(=O)n(C)c3n2)cc1	·	·	1%	·	·	·
Cc1cc(OCC(=O)NCCc2cccc(F)c2)c2c(C)cc(=O)oc2c1	?	-7	1%	?	-2	24%
CCOc1cc2c(cc1OCC)-n1cccc1C(c1cc(C)c(OC)cc1C)NC2 (stereo unspecified)	6.6µM*	-4	13%	17%	-2	6%
Cn1c(=O)c(C(=S)NC(=O)C2CC2)c(N)n(Cc2ccccc2)c1=O	9.3µM*	-11	6%	31%	-3	16%
COc1ccc(CCC(=O)Nc2cccc(S(=O)(=O)N3CCOCC3)c2)cc1OC	-10%	·	4%	-6%	·	·
Cc1ccc(C(=O)C(OC(=O)c2cnccn2)c2ccccc2)cc1 (stereo unspecified)	3%	-20	17%	?	12	2%
SMILES	Pf growth 48h	Shiga inhibitor	Sm TGR block	Pf growth 96h	Cycloheximide cs	NS1 function inh
COc1cc(OC)c2c(C)c(CC(=O)N3CCCCC3)c(=O)oc2c1	·	·	0%	·	·	·
COCC(=O)Nc1c(C(=O)Nc2cccc(OC)c2)oc2ccccc12	109%	58*	2%	18%	48*	-18%
Cc1ccnc(N2C(=O)C3C4CC(C(Br)C4Br)C3C2=O)c1 (stereo unspecified)	20%	-9	-12%	9.3µM*	-1	22%
COc1ccccc1C(CC(=O)Nc1ccccc1C)c1ccc(OC(C)C)cc1 (stereo unspecified)	15µM*	-8	0%	?	6	-3%
CCOc1ccc(NC(=O)C(Cc2ccccc2)N2C(=O)c3cccc4cccc(c34)C2=O)cc1 (stereo unspecified)	?	-6	1%	?	-3	-1%
Cc1ccc(S(=O)(=O)n2nc(OC(=O)c3cccc(F)c3)cc2N)cc1	13%	-5	13µM*	-24%	-2	-3%
COC(=O)C1=C(c2ccc(F)cc2OCc2ccccc2)C[C@@H]2CC[C@H]1N2C(=O)NC1CCCCC1	?	·	2%	15µM*	·	·
COc1ccc(CN2CCNC(=O)C2CC(=O)NC2CCC2)c(OC)c1 (stereo unspecified)	7%	-2	-66%	15µM*	-2	10%
Nc1nc(N2CCN(Cc3ccccc3)CC2)n[nH]1	36%	-17	·	18%	3	-2%
Cc1nc2ccccc2c(=O)n1/N=C/c1ccc2ccccc2c1O	?	74*	9%	?	46*	0%
CCOC(=O)C1CCCN(Cc2c(C(=O)N3CCOCC3)nc3ccccn23)C1 (stereo unspecified)	61%	-8	-30%	9.3µM*	-1	-1%
CCNC1=C(Cl)C(=O)c2ccccc2C1=O	·	-1	1%	-5%	3	?
CCc1cc(=O)oc2cc(C)cc(OC(C)C(=O)NCCCn3ccnc3)c12 (stereo unspecified)	10µM*	8	-17%	?	-6	-13%
O=C(N/N=C\c1cccnc1)c1ccc(Cl)s1	4%	20	-17%	?	11	-3%
CN(C)S(=O)(=O)c1cc(NC(=O)COC(=O)C2CSC3(C)CCC(=O)N23)ccc1Cl (stereo unspecified)	-10%	-15	-16%	?	1	-15%
Cc1ccccc1CSCCNC(=O)COc1ccc(Cl)cc1	-3%	12	-10%	?	1	-24%
CC(=O)Nc1ccc(SC[C@H](CC(C)C)N2CCN(CCc3ccccc3)CCC2=O)cc1	9.3µM*	-5	?	7.4µM*	-1	-3%
